Shown are actives, neighbours in structure and some others; about 18% of the full set was active somewhere.
LDHA inh: blocks human lactate dehydrogenase A; AID 1347041; hit rate 0.15% among 480,000; activity change, % (values are at about 110 or 230 µM); purified LDHA, NADH/diaphorase-resazurin fluorescence; hits give low values; in the data active means activity change below about -30%; inconclusive means mostly about -25% to -30%;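 further: plate controls were DMSO wells for no effect and wells without enzyme for full effect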
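Human LDH5 at 2 nM final in Tris HCl pH 7.4 with 0.06 mM NADH and 0.2 mM pyruvate, reacted 5 minutes at room temperature. Remaining NADH coupled via diaphorase/resazurin; resorufin fluorescence read at 0 and 20 minutes, normalized to enzyme-free and DMSO wells.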
RORg inh: inhibitors of mouse ROR gamma transcriptional activity; P51450; Drosophila S2 Gal4-RORgamma UAS-luciferase reporter, 20 h; Potency, µM (titrated, usually from 53.6 µM), for the others: top-dose activity change, negative = inhibition, actives largely listed as inhibitors; hit rate 5.4% among 310,000; AID 2551; further: potency means the concentration at half of the fitted maximal effect; nearly all actives have a fitted effect of over 60% in size
Target sequence (P51450 whole entry, looked up, the tested form may be a part): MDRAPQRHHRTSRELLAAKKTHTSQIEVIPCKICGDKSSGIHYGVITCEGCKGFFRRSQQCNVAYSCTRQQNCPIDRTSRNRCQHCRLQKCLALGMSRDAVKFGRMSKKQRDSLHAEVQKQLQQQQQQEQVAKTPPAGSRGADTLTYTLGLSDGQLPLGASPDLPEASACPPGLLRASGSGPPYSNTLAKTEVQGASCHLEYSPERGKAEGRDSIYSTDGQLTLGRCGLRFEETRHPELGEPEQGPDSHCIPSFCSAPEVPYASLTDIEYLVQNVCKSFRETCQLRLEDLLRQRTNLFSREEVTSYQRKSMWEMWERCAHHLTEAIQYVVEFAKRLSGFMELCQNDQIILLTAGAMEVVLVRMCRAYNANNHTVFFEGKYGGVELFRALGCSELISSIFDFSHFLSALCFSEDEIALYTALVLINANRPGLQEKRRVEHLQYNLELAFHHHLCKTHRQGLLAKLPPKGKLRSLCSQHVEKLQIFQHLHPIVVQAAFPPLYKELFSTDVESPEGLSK
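Schneider cells (Drosophila), stable Gal4 DBD–ROR gamma + UAS-luc; 1 hr cmpd preincubation; Cu2+ induction 700 uM final; 20 hr ambient; luminescence.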
IL-1B inflam inh: blocks inflammasome-driven IL-1 beta release; activity change, % at 57.5 µM; AID 743279; THP-1 LPS/ATP IL-1B secretion, AlphaLISA, 16 h; hits give low values; hit rate 4.7% among 360,000; in the data active means activity change below about -50%; inconclusive means mostly about -30% to -49%
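Secreted IL-1B measured by AlphaLISA bead assay after 16 h compound exposure of THP-1 cells; compounds (final up to 57.5 uM) added 1 h before LPS (250 ng/mL) and ATP (1.25 mM) stimulation; lower signal means less secretion.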
DT40 TDP1 CPT: DT40-hTDP1 cell growth loss with CPT; chicken DT40 Tdp1-/-;hTDP1 cells + 20 nM CPT, ATP luminescence, 48 h; Potency, µM (highest dose often 46.2 µM), for inactives: at the top dose activity change, negative = growth inhibition, most hits filed as inhibitors; hit rate 12% among 420,000; AID 686979; further: potency means the concentration at half of the fitted maximal effect; nearly all actives have a fitted effect of over 55% in size
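Chicken DT40 Tdp1-/- cells complemented with human TDP1, 400 cells/well, exposed to compounds plus 20 nM camptothecin for at least 48 h at 37 C; viability read as ATP content by CellTiter-Glo luminescence.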
VP16 counter: counter-screen for ROR gamma inhibitors: Gal4-VP16 reporter; hit rate 3.5% among 310,000; Potency, µM (titrated, usually from 53.6 µM), without a hit: at the highest dose activity, negative = inhibition, usual class: inhibitors; AID 2546; Drosophila S2 Gal4-VP16 UAS-luciferase, luminescence, 20 h;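 further: Gal4-VP16 expression switched on by copper sulfate through the metallothionein promoter; potency means the concentration at half of the fitted maximal effect; nearly all actives have a fitted effect of over 50% in size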
DT40 TDP1 no CPT: qHTS for Inhibitors of human tyrosyl-DNA phosphodiesterase 1 (TDP1): qHTS in cells in absence of CPT; DT40 Tdp1-/- hTDP1 cells, no CPT, ATP luminescence, 48 h; Potency, µM (top dose mostly 46.2 µM), for the others: top-dose activity change, negative = growth inhibition, usual class: inhibitors; hit rate 15% among 420,000; AID 686978, 2013; further: potency means the concentration at half of the fitted maximal effect; nearly all actives have a fitted effect of over 55% in size
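Seeded 400 DT40-hTDP1 cells/well (vehicle DMSO, no 20 nM CPT); pinned compounds; ≥48 hr at 37 °C; CellTiter-Glo luminescence as viability measure.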
Numbers without * were called inactive; ? = inconclusive; · = no result shown; [ ] = remark or other dose. Unless noted, the call rests on the fitted dose curve; in most records, active means well fitted curve in the direction sought with a large enough effect; inconclusive means small, poorly fitted or top-dose-only effect, or another doubt; inactive means no such curve, though single readings can be large; an effect the other way counts as inactive or inconclusive. Unless noted, on the % scale 0 is the no-effect control and ±100 the full control effect.

SMILES	LDHA inh	RORg inh	IL-1B inflam inh	DT40 TDP1 CPT	VP16 counter	DT40 TDP1 no CPT
O=C1CSC(c2cccc(C(F)(F)F)c2)N1c1ccc(Br)cc1 (stereo unspecified)	-1	·	·	·	·	·
COc1ccc(CCNCC(=O)Nc2ccc(C)c(S(=O)(=O)N(C)C)c2)cc1	-24	12%	-76*	-30%	-9%	4.6µM*
O=C1NC(=S)N/C1=C/C=C/c1ccccc1	0	-6%	2	-1%	24%	-17%
Cc1ccc(-c2cc(=O)c3cc(Cl)cc(Cl)c3o2)cc1	-6	·	·	·	·	·
CCOc1cc(C)cc2oc(=O)cc(-c3ccccc3)c12	3	-2%	32	13µM*	-4%	21µM*
C#CCOc1c(Cl)cc(/C=N/NC(N)=S)cc1OCC	-5	14µM*	24	?	?	10µM*
COc1ccc(-c2nnn(CC(=O)N3CCCC3c3ccc4c(c3)OCCO4)n2)cc1OC (stereo unspecified)	-2	·	·	·	·	·
CCC1Oc2ccc(C)cc2N(CC(=O)N2CCN(c3ccc(F)cc3)CC2)C1=O (stereo unspecified)	-3	14%	-25	21µM*	0%	18µM*
COc1ccc(N2CCN(C(=O)CCc3c(C)nc4cc(-c5ccc(OC)cc5OC)nn4c3C)CC2)cc1	1	·	·	21µM*	·	16µM*
O=C1/C(=C\c2ccc(O)cc2)SC(=S)N1c1cccnc1	-7	21%	0	?	-7%	5%
O=C(O)CCCN1C(=O)c2cccc3cccc(c23)C1=O	3	11%	-13	7%	6%	-12%
O=C(CCC(=O)N1CCC(c2noc3ccc(F)cc23)CC1)N1CCCCCC1	3	·	·	·	·	·
NC(=O)c1sc2nc3c(c(-c4cccnc4)c2c1N)CCC3	-2	?	65	?	2%	-9%
COc1ccc(CCNc2ncnc3onc(C)c23)c(OC)c1	-4	·	·	1.2µM*	·	0.52µM*
CCOc1ccc(N(CC)C(=O)C(=O)c2c[nH]c3ccccc23)cc1	1	·	·	·	·	·
Cc1csc(NC(C)c2nc3cc(Cl)c(N4CCCCC4)cc3n2CCOCCO)n1 (stereo unspecified)	4	·	-19	?	·	?
O=C(NC(CC(=O)N1CCN(c2ccc([N+](=O)[O-])cc2)CC1)c1ccccc1)c1ccccc1Cl (stereo unspecified)	-3	?	-16	?	-9%	16µM*
Cc1[nH]c2ccccc2c1C(=O)COC(=O)CNS(=O)(=O)/C=C/c1ccccc1	9	·	·	·	·	·
CCc1ccc(NC(=O)Cn2c(=O)n(-c3cc(C)cc(C)c3)c(=O)c3oc4ccccc4c32)cc1	-2	·	·	-3%	·	-18%
COc1ccc(-c2cc(C(F)F)n3ncc(C(=O)NCCCN4CCCC4=O)c3n2)cc1	-13	23%	-25	?	-4%	16µM*
Cc1ccc(C)c(-c2cc(C(=O)Nc3cc(C)on3)c3ccccc3n2)c1	-1	·	·	·	·	·
Cn1c(=O)c2c(nc(NCCO)n2Cc2ccc(Cl)cc2)n(C)c1=O	12	·	·	·	·	·
Cc1cc(N(C)C)cc(C)c1/C=C/c1cc[n+](C)c2ccccc12	·	·	·	0.56µM*	·	0.56µM*
NC(=O)[C@H]1CC2(CC(c3cccc(NC(=O)COc4ccc(Cl)cc4)c3)=NO2)CN1C(=O)Cc1ccc([N+](=O)[O-])cc1 (stereo partly specified)	0	14%	?	13µM*	2%	16µM*
N=c1c2c(n(Cc3ccccc3)c3c1CCC3)CCC2	-6	13%	-28	1.6µM*	?	0.58µM*
SMILES	LDHA inh	RORg inh	IL-1B inflam inh	DT40 TDP1 CPT	VP16 counter	DT40 TDP1 no CPT
Cc1csc(NC(=O)c2ccc(Br)s2)n1	3	10µM*	-17	?	?	?
O=C(c1ccco1)N1CCN(C(=O)N2CCOCC2)CC1	-2	-12%	13	-2%	-3%	-12%
COc1cc(OC)c(NC(=O)CCOc2cc(C)ccc2C)cc1Cl	17	·	·	·	·	·
CCC(=Nc1ccccc1OC)C1=C(O)CC(c2ccccc2)CC1=O (stereo unspecified)	-1	?	8	6.5µM*	-9%	5.8µM*
Cc1ccc(CN2C(=O)C(O)(c3c(C)[nH]c4ccccc34)c3ccccc32)cc1 (stereo unspecified)	1	·	·	6.5µM*	·	4.6µM*
COc1cc(C=O)c(-c2c(C=O)cc(OC)c3c2OCO3)c2c1OCO2	-9	-22%[1.91 µM]	15	?	-6%	12µM*
Cc1cccc(NC(=O)COC(=O)Cn2cnc3c2c(=O)n(C)c(=O)n3C)c1	9	·	·	·	·	·
CC(C)C(NC(=O)c1ccccc1F)C(=O)Nc1nccs1 (stereo unspecified)	-8	-8%	-6	5%	-11%	-25%
CC(C)c1cccc(C(C)C)c1NC(=O)CCn1cnc2c1c(=O)n(C)c(=O)n2C	0	·	·	·	·	·
COc1ccc(Cn2nnnc2C(C(C)C)N2CCN(c3ccccc3OC)CC2)cc1 (stereo unspecified)	1	4%	-14	29µM*	-25%	23µM*
COc1cc(Cl)c(C)cc1-n1cc(C(=O)c2cc(C)ccc2O)cc(C#N)c1=O	7	·	·	·	·	·
CCOc1ccc(S(=O)(=O)N(CC(=O)N2CCC(C(N)=O)CC2)c2ccccc2)cc1	-3	·	·	·	·	·
COc1ccc(C2c3cc(OC)c(OC)cc3CC(=O)N2c2ccc(C)c(F)c2)cc1 (stereo unspecified)	1	·	·	3.3µM*	·	3.7µM*
Cc1cc(N2CCC(C)CC2)nc(-n2nc(C)cc2C)n1	-9	0.4µM*	1	2.6µM*	1.3µM*	2.6µM*
CCN(CC(=O)NCc1ccc(F)cc1)CC(=O)Nc1ccccc1-c1ccccc1	-9	?	-4	?	-11%[10 µM]	?
Clc1ccc(CN2CCc3nc(Nc4ccc5c(c4)OCCO5)ncc3C2)cc1	0	·	·	16µM*	·	13µM*
CC(Sc1ncnc2sc(-c3ccccc3)cc12)C(N)=O (stereo unspecified)	-4	13µM*	-13	33%	-25%	2%
CC(C)NC(=O)NC(=O)C(C)Sc1cccc2cccnc12 (stereo unspecified)	6	·	·	·	·	·
O=C(Cn1c(-c2cscn2)nc2ccccc21)Nc1ccc(N2CCCCC2)cc1	9	·	·	·	·	·
Cc1ccc(NC(=O)C2CCCC2)cc1I	8	·	·	·	·	·
Fc1ccc(-c2cc(-c3nc(-c4ccc(Cl)cc4)no3)[nH]n2)cc1	-1	·	·	?	·	?
Cc1cc(/C=N/NC(=O)c2cccc(F)c2)c(C)n1-c1ccccc1	-2	5.6µM*	-26	?	13µM*	29µM*
Cc1ccsc1CNCCN(C)C	-8	·	·	·	·	·
COc1cc(OC)cc(C(=O)OCC2C(COC(=O)c3cc(OC)cc(OC)c3)C2(Cl)Cl)c1 (stereo unspecified)	1	·	·	·	·	·
CCOC(=O)Cn1c(CN2CCN(C(=O)OCC)CC2)nc2c1c(=O)n(C)c(=O)n2C	0	·	·	·	·	·
COC(=O)Cn1c(=O)n(CCc2ccccc2)c(=O)c2sc3c(c21)COC(C)(C)C3	4	·	·	·	·	·
